Records with an inconclusive call do not appear. Activity calls are given as the source filed them. The calls were made as follows, unless noted: active = hit-call score of the fitted dose curve at least 0.9, where 1 is the maximum; inactive = score below 0.9.
Experiments:
[1] = molecular target: Paired box protein Pax-6 (Homo sapiens) (UniProt P26367); assay: ATG_Pax6_CIS: Attagene CIS-FACTORIAL HepG2 Assay for human Paired Box 6 (PAX6) (AID 2282956); conditions: HepG2 CIS-FACTORIAL PAX6 reporter transcription, RNA readout; actives raise or lower the signal
In short: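 Readout: reporter transcript fluorescence after RT-PCR and capillary electrophoresis. Cells: HepG2, transiently transfected with cis-regulated MRTUs. Exposure 24 h. Gain or loss of signal fitted bidirectionally relative to DMSO.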

[2] = ATG_PXRE_CIS: Attagene CIS-FACTORIAL HepG2 Assay for human Pregnane X Receptor Element (PXRE) (AID 2282957); conditions: HepG2 Attagene CIS-FACTORIAL PXRE reporter, mRNA; actives raise or lower the signal
In short: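 Reporter transcripts under endogenous PXR-responsive cis-regulation quantified from total RNA of transfected HepG2 cells 24 h post-dosing, via RT-PCR with fluorescent primer extension and capillary electrophoresis. Gain or loss of signal fitted against DMSO baseline.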

[3] = molecular target: Transcription factor Sp1 (Homo sapiens) (UniProt P08047); assay: ATG_Sp1_CIS: Attagene CIS-FACTORIAL HepG2 Assay for human Specificity Protein 1 (Sp1) (AID 2282961); conditions: HepG2 Sp1 cis-reporter transcription, actives raise or lower the signal
In short: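 Measures mRNA induction of an Sp1-linked reporter in HepG2 cells 24 h post-dosing. Multiplexed reporters read by RT-PCR and capillary electrophoresis; DMSO serves as negative control and baseline.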

[4] = ATG_SREBP_CIS: Attagene CIS-FACTORIAL HepG2 Assay for human Sterol Regulatory Element Binding (SREBP) (AID 2282962); conditions: HepG2 Attagene cis-factorial SREBP reporter, mRNA; actives raise or lower the signal
In short: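 Readout: fluorescent reporter-transcript peaks resolved by capillary electrophoresis after RT-PCR. Cells were human HepG2 carrying transfected cis-promoter reporter constructs, dosed for 24 h. Gain or loss of signal was fitted against DMSO controls.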

[5] = molecular target: Signal transducer and activator of transcription 3 (Homo sapiens) (UniProt P40763); assay: ATG_STAT3_CIS: Attagene CIS-FACTORIAL HepG2 Assay for human Signal Transducer and Activator of Transcription 3 (STAT3) (AID 2282963); conditions: HepG2, Attagene cis-factorial STAT3 reporter transcription; actives raise or lower the signal
In short: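 Readout is reporter transcript quantified by RT-PCR and capillary electrophoresis, with 6-FAM primer extension and HpaI digestion. Total RNA is taken 24 h after dosing transiently transfected HepG2 carrying cis-regulated reporter units. Bidirectional fit against DMSO.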

[6] = ATG_TA_CIS: Attagene CIS-FACTORIAL HepG2 Assay for human TA Basal Promoter (AID 2282964); conditions: HepG2 Attagene CIS-factorial TA basal promoter reporter; actives raise or lower the signal
In short: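 HepG2 cells transiently transfected with multiple reporter units under cis promoter elements, reporting endogenous transcription factor activity; this endpoint tracks the TA basal promoter as background control. Reporter mRNA after 24 h dosing measured by RT-PCR/capillary electrophoresis; bidirectional fits versus DMSO.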

[7] = ATG_TCF_b_cat_CIS: Attagene CIS-FACTORIAL HepG2 Assay for human T-Cell-Factor with beta-catenin (TCF/b-cat) (AID 2282965); conditions: HepG2 TCF/beta-catenin cis-reporter transcription, actives raise or lower the signal
In short: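 Endogenous TCF/LEF activity read as reporter transcript level via RT-PCR and capillary electrophoresis fluorescence in transfected HepG2, 24 h exposure; gain or loss of signal fitted against DMSO controls.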

[8] = ATG_TAL_CIS: Attagene CIS-FACTORIAL HepG2 Assay for human TAL Basal Promoter (AID 2282966); conditions: HepG2 Attagene cis-factorial TAL promoter reporter; actives raise or lower the signal;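 also: background control endpoint measuring basal TAL promoter reporter mRNA not a specific factor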
In short: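 Background-control endpoint: basal TAL promoter reporter transcripts in transiently transfected HepG2, measured 24 h after dosing. Read-out by RT-PCR with fluorescent primer extension and capillary electrophoresis; gain or loss of signal fitted relative to DMSO.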

[9] = ATG_TGFb_CIS: Attagene CIS-FACTORIAL HepG2 Assay for human Transforming Growth Factor (TGF) (AID 2282967); conditions: HepG2 Attagene CIS TGFb reporter, mRNA transcription; actives raise or lower the signal
In short: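 HepG2 cells transiently transfected with cis-promoter-driven multiple reporter units measure endogenous TF activity; reporter mRNA quantified at 24 h by RT-PCR, FAM labeling, HpaI digestion and capillary electrophoresis. Bidirectional fit vs DMSO.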

[10] = molecular target: Estrogen receptor (Homo sapiens) (UniProt P03372); assay: ATG_ERa_TRANS: Attagene TRANS-FACTORIAL HepG2 Assay for human Estrogen Receptor alpha (ERa) (AID 2282970; active = hit-call score of the fitted dose curve at least 0.9, where 1 is the maximum); conditions: HepG2 Attagene TRANS ERa GAL4 reporter, mRNA
In short: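 Reporter transcripts were measured 24 h after dosing by RT-PCR with fluorescent primer extension and capillary electrophoresis. The system is transiently transfected HepG2 expressing exogenous NR-Gal4 chimeras driving GAL4-UAS reporters; DMSO is the baseline.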

[11] = ATG_RORE_CIS: Attagene CIS-FACTORIAL HepG2 Assay for human RAR-related Orphan Receptor Element (RORE) (AID 2282959); conditions: HepG2 Attagene cis-factorial RORE reporter, mRNA; actives raise or lower the signal
In short: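 Multiplexed reporter assay measuring mRNA induction from a cis promoter element in transiently transfected HepG2 cells after 24 h treatment. Detection via RT-PCR and capillary electrophoresis fluorescence; DMSO serves as baseline.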

[12] = ATG_Sox_CIS: Attagene CIS-FACTORIAL HepG2 Assay for human SRY-box transcription factor (SOX) (AID 2282960); conditions: HepG2 Attagene cis-factorial SOX reporter, mRNA; actives raise or lower the signal
In short: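 Cells were transfected with reporter constructs under cis-regulatory promoters, then exposed to chemicals for 24 h. Reporter transcripts were quantified by fluorescence after RT-PCR and capillary electrophoresis; activity was fitted in both directions against DMSO.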

[13] = molecular target: Steroid hormone receptor ERR1 (Homo sapiens) (UniProt P11474); assay: ATG_ERRa_TRANS: Attagene TRANS-FACTORIAL HepG2 Assay for human Estrogen-Related Receptor alpha (ERRa) (AID 2282971; active = hit-call score of the fitted dose curve at least 0.9, where 1 is the maximum); conditions: HepG2 Attagene TRANS reporter, ERRa transactivation
In short: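 Reporter transcripts from ERRa-Gal4 chimera activity measured in transiently transfected human HepG2 cells 24 hours after dosing, using RT-PCR with 6-FAM primer extension, HpaI digestion and capillary electrophoresis; DMSO is baseline.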

[14] = molecular target: X-box-binding protein 1 (Homo sapiens) (UniProt P17861); assay: ATG_Xbp1_CIS: Attagene CIS-FACTORIAL HepG2 Assay for human X-box Binding Protein 1 (XBP1) (AID 2282972); conditions: HepG2 XBP1 cis-element reporter, Attagene multiplex; actives raise or lower the signal
In short: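 Read-out: fluorescent reporter mRNA fragments resolved by capillary electrophoresis after RT-PCR. Human HepG2 liver cells carried transfected cis-promoter reporter units and were exposed to chemicals for 24 hours. Gain or loss of signal fitted relative to DMSO baseline.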

[15] = molecular target: Estrogen-related receptor gamma (Homo sapiens) (UniProt P62508); assay: ATG_ERRg_TRANS: Attagene TRANS-FACTORIAL HepG2 Assay for human Estrogen-Related Receptor gamma (ERRg) (AID 2282977; active = hit-call score of the fitted dose curve at least 0.9, where 1 is the maximum;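 also: hits increase reporter signal over DMSO so potencies reflect activators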); conditions: HepG2 Attagene TRANS reporter, ERRg transactivation
In short: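 Exogenous NR-Gal4 chimera activity measured as reporter transcript induction after 24 h in transiently transfected HepG2 cells. RNA reverse-transcribed, PCR-amplified, 6-FAM-labelled and resolved by capillary electrophoresis; increase over DMSO baseline.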

[16] = ATG_PPRE_CIS: Attagene CIS-FACTORIAL HepG2 Assay for human Peroxisome Proliferator-activated Response Element (PPRE) (AID 2282958); conditions: HepG2 PPRE cis-element reporter, Attagene transcription factor profiling; actives raise or lower the signal
In short: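 Transcript-level reporter induction in transfected HepG2 cells after 24 h chemical exposure, quantified by fluorescence from RT-PCR products separated by capillary electrophoresis.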

[17] = ATG_VDRE_CIS: Attagene CIS-FACTORIAL HepG2 Assay for human Vitamin D Receptor Element (VDRE) (AID 2282968); conditions: HepG2 VDRE cis-reporter transcription, actives raise or lower the signal
In short: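 Readout is VDRE-driven reporter mRNA reflecting endogenous factor activity in human HepG2 cells, sampled 24 h post-dose. Quantification used labelled RT-PCR products separated by capillary electrophoresis; bidirectional analysis relative to DMSO.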

[18] = ATG_GAL4_TRANS: Attagene TRANS-FACTORIAL HepG2 Assay for GAL4 (Internal Marker) (AID 2282976; active = hit-call score of the fitted dose curve at least 0.9, where 1 is the maximum); conditions: HepG2 Attagene TRANS GAL4 internal marker reporter
In short: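 In transfected human HepG2 liver cells dosed 24 h, GAL4 reporter mRNA serves as a baseline marker. Detection by RT-PCR with fluorescent capillary electrophoresis, activity fitted upward relative to DMSO.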

[19] = ATG_M_19_TRANS: Attagene TRANS-FACTORIAL HepG2 Assay for M19 Transcription Factor (Internal Marker) (AID 2282974; active = hit-call score of the fitted dose curve at least 0.9, where 1 is the maximum); conditions: HepG2 Attagene TRANS-FACTORIAL M19 internal marker reporter
In short: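 After transfection of HepG2 with GAL4-UAS-driven reporter constructs, cells are dosed for 24 h. Total RNA is reverse-transcribed, reporter sequences PCR-amplified and labelled, then HpaI-digested and sized by capillary electrophoresis.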

[20] = molecular target: Nuclear receptor subfamily 1 group I member 3 (Homo sapiens) (UniProt Q14994); assay: ATG_CAR_TRANS: Attagene TRANS-FACTORIAL HepG2 Assay for human Constitutive Androstane Receptor (CAR) (AID 2282969; active = hit-call score of the fitted dose curve at least 0.9, where 1 is the maximum;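 also: activators raise reporter mRNA above DMSO so AC50 marks induction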); conditions: HepG2 Attagene TRANS-FACTORIAL CAR reporter
In short: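 Signal is reporter mRNA induction relative to DMSO, measured 24 h after dosing by RT-PCR with fluorescent primer extension and capillary electrophoresis. Human HepG2 liver cells carried transiently transfected chimeric NR-Gal4/GAL4-UAS reporter constructs.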

Measured: AC50

Signal transducer and activator of transcription 3 (Homo sapiens), sequence (P40763 whole entry, looked up): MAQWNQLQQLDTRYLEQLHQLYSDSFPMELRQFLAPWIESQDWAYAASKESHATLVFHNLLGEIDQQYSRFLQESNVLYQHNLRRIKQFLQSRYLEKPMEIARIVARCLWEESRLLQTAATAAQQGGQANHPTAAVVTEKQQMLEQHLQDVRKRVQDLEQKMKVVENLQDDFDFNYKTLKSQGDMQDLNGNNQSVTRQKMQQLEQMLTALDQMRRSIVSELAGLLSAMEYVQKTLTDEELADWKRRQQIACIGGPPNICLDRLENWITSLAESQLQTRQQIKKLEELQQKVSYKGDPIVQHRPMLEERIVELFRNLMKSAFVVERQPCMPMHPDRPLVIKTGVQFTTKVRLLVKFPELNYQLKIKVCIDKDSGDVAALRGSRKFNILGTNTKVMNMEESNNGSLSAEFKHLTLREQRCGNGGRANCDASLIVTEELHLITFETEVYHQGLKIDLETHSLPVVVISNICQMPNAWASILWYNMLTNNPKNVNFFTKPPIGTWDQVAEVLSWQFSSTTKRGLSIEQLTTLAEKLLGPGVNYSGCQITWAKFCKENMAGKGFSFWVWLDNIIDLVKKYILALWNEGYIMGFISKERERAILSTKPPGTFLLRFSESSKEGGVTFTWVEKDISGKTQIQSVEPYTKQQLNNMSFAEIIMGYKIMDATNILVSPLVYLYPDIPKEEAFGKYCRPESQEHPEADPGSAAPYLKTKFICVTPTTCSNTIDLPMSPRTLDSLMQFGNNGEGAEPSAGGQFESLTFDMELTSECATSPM
Steroid hormone receptor ERR1 (Homo sapiens), sequence (P11474 whole entry, looked up, the tested form may be a part): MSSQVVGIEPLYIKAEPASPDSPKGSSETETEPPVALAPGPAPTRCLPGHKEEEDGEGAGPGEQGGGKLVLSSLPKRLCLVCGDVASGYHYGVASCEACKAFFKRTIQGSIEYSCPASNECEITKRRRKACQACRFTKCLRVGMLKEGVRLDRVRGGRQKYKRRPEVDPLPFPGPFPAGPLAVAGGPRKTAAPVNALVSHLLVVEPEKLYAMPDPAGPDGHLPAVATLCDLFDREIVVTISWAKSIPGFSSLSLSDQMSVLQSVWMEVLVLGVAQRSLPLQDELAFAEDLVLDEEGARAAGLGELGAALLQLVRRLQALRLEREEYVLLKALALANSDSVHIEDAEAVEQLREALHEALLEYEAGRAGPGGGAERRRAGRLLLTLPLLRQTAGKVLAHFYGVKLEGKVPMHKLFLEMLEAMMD
Estrogen receptor (Homo sapiens), sequence (P03372 whole entry, looked up, the tested form may be a part): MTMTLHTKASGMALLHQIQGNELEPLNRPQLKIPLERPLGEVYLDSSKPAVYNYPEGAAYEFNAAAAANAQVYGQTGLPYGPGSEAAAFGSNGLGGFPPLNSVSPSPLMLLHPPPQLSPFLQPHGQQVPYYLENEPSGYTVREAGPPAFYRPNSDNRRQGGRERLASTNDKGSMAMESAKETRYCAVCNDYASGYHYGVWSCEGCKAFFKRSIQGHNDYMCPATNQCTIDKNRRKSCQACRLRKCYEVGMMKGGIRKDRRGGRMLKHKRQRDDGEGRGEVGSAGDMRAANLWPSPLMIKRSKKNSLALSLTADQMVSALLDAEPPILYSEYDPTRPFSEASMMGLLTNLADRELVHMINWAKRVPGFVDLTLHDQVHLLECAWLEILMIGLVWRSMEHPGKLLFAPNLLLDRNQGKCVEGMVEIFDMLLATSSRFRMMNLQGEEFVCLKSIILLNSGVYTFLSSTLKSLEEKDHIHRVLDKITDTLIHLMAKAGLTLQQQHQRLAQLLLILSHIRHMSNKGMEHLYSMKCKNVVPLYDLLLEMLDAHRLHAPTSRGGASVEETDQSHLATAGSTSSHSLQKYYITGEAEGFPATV
Paired box protein Pax-6 (Homo sapiens), sequence (P26367 whole entry, looked up): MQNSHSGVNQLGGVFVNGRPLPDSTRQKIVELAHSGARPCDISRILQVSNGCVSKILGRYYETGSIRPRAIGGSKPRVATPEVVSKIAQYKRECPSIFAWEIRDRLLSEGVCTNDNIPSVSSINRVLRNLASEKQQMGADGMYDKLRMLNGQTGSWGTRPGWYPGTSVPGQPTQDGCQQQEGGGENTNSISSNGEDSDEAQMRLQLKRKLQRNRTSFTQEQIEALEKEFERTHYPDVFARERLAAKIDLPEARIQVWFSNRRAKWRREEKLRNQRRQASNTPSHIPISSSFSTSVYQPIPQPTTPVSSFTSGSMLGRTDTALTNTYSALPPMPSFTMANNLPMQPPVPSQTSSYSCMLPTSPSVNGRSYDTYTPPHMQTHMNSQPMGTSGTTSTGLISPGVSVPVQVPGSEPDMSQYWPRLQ
Transcription factor Sp1 (Homo sapiens), sequence (P08047 whole entry, looked up): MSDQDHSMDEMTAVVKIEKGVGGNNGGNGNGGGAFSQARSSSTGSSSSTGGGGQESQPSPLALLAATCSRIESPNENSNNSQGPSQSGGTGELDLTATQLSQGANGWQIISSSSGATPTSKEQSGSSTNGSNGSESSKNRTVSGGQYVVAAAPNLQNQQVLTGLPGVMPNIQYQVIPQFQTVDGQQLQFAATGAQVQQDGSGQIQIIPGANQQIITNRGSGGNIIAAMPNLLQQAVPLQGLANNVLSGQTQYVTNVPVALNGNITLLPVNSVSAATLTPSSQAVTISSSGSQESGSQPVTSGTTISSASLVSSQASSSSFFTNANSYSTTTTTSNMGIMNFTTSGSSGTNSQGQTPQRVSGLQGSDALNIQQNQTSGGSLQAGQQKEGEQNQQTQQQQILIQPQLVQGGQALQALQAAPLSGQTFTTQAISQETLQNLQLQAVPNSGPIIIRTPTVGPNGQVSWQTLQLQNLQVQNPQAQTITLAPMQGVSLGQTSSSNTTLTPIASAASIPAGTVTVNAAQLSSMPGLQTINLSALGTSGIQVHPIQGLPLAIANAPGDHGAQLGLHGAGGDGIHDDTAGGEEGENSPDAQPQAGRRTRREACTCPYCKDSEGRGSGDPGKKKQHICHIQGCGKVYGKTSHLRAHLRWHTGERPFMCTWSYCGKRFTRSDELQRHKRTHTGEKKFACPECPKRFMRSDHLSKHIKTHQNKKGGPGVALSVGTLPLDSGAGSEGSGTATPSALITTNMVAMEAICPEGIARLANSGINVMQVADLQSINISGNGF
X-box-binding protein 1 (Homo sapiens), sequence (P17861 whole entry, looked up, the tested form may be a part): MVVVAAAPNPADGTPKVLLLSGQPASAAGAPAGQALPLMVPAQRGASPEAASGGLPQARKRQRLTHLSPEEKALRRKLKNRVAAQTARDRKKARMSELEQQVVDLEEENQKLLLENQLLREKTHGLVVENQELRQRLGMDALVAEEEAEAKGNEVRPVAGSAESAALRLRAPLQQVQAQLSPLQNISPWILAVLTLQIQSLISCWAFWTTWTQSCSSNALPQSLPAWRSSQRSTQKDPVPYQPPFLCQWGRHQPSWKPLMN
Estrogen-related receptor gamma (Homo sapiens), sequence (P62508 whole entry, looked up, the tested form may be a part): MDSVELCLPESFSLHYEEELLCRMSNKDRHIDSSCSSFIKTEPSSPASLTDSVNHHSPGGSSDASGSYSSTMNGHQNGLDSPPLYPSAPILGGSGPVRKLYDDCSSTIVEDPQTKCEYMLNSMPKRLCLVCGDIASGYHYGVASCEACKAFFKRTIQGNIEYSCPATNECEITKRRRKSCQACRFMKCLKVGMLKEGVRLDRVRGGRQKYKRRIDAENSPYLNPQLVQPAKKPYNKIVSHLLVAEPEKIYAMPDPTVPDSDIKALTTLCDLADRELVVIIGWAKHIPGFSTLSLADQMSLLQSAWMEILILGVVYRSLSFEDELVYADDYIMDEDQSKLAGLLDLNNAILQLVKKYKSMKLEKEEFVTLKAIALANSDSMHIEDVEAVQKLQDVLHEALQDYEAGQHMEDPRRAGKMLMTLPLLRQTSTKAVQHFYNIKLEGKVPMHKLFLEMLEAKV
Nuclear receptor subfamily 1 group I member 3 (Homo sapiens), sequence (Q14994 whole entry, looked up, the tested form may be a part): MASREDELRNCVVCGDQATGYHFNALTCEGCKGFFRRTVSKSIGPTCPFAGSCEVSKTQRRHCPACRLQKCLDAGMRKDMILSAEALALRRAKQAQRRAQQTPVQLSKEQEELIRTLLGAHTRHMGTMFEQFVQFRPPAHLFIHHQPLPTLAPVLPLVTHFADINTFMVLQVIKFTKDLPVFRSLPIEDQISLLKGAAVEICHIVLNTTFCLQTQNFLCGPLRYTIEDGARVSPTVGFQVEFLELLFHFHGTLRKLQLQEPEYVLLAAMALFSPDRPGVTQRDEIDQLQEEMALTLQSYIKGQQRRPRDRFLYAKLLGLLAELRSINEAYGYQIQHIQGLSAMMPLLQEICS

O=S(=O)(O)c1ccc(O)c2ncccc12
inactive: [1] | [2] | [3] | [4] | [5] | [6] | [7] | [8] | [9] | [10]

COCCCOc1ccnc(CS(=O)c2nc3ccccc3[nH]2)c1C (stereo not given)
not listed: [2] | [10] | [16] | [17] | [18] | [19] | [20]
inactive: all other assays above

O=C(Cl)c1cccc(C(=O)Cl)c1
not listed: [2] | [10] | [13] | [15] | [19] | [20]
inactive: all other assays above

NCCCCCCN
not listed: [2] | [10] | [20]
inactive: all other assays above

COCCOCCOCCOCCOCCO
not listed: [2] | [9] | [10] | [18]
inactive: all other assays above

CC1COc2ccccc2N1C(=O)C(Cl)Cl (stereo not given)
active: [1] 26.7 µM | [17] 17.7 µM
not listed: [2] | [13] | [15] | [18] | [20]
inactive: all other assays above

CCCCCCCCCCCCCCCC(=O)OC[C@H](O)[C@H]1OC(=O)C(O)=C1O
active: [12] 150 µM | [4] 100 µM | [7] 168 µM | [8] 100 µM | [9] 3.14 µM | [17] 37.1 µM
not listed: [2] | [10] | [13] | [19] | [20]
inactive: all other assays above

CC(=O)OCC=Cc1ccccc1
not listed: [2] | [10] | [12]
inactive: all other assays above

CC(C)=CCC[C@](C)(O)[C@@H]1CC=C(C)CC1
not listed: [2] | [10] | [13] | [15] | [18]
inactive: all other assays above

C=C[C@@H](C)CCC=C(C)C
not listed: [2] | [9] | [10] | [13] | [15] | [19] | [20]
inactive: all other assays above

CCCC1CCC(=O)O1 (stereo not given)
not listed: [2] | [10] | [13] | [14] | [15] | [19] | [20]
inactive: all other assays above

O=C(Oc1ccccc1)c1ccc(O)cc1
active: [17] 159 µM
not listed: [2] | [10] | [13] | [15] | [20]
inactive: all other assays above

CCCC(=O)c1cc(O)c(O)cc1O
not listed: [2] | [4] | [13] | [20]
inactive: all other assays above

CC(C)(C)C(=O)c1ccccc1
not listed: [2] | [3] | [13] | [15] | [16] | [18] | [19] | [20]
inactive: all other assays above

CNC[C@H](O)c1cccc(O)c1
active: [2] 34.2 µM
not listed: [4] | [5] | [10] | [11] | [15] | [16]
inactive: all other assays above

— PubChem BioAssay (EPA / NIEHS)
